Among the data in PubChem BioAssay AID463213 (Sanford-Burnham Center for Chemical Genomics, 2010) are inhibition values, retold here.

Out of some 7,400 compounds screened, about 4,100 (55%) were called active. The set was probably picked from earlier hits. Not all results are given here. A number with no mark means an inactive call.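 Rule for the calls: active = inhibition of yeast growth at or above a set limit in either of two repeat tests at 20 µM; inactive = the rest.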

By inhibition is commonly meant the drop in the measured response relative to a control, in per cent.

This experiment is described as follows: tim10-1 ts yeast growth inhibition, retested – single concentration, luminescence, S. cerevisiae, confirmation (AID 463213).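 Note: tim10-1 mutant grown at permissive 25 °C to find synthetic lethal compounds; 0% = DMSO yeast wells and 100% = medium wells without yeast.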 Particulars: S. cerevisiae tim10-1 ts strain growth, BacTiter-Glo, 24 h; at 20 µM; active compounds read high.
With `COc1ccc(NCc2nnc(SCc3ccccc3)n2-c2ccc(OC)cc2)cc1`, the inhibition is 38.9% (active).
With `O=[N+]([O-])c1ccc2c(c1)Nc1nc3ccccc3nc1N2` the figure was 70.2% (active); with `O=C(Oc1c(-c2ccco2)oc2ccccc2c1=O)c1cccnc1`, 42.6% (active).
The same measure for `O=C(Nc1nnc(-c2ccccc2)o1)c1cc(-c2cccs2)nc2ccccc12`: 13.9%.
With `Cc1ccc2c(N)c(C(=O)c3ccccc3)sc2n1` the figure was 29.6%; with `Cc1nonc1C1CCCN1C(=O)c1cc(COc2cccc(C(F)(F)F)c2)on1` (configuration not stated), 41.6% (active).
For the compound `O=S(=O)(Nc1ccc(O)c2ccccc12)c1ccc(OC(F)(F)F)cc1`, the inhibition is 32.2% (active).
Turning to `O=C(Cc1ncc(C(F)(F)F)cc1Cl)Nc1cccc(Br)c1`, the inhibition was 30.4%.
With `FC(F)(F)Oc1ccc(NC(=S)NCc2ccccc2)cc1` the figure was 47% (active).
With `COC(=O)CSc1snnc1-c1ccc(Cl)c(Cl)c1` the figure was 31.9% (active); with `COC(=O)CCc1sc(Nc2ccc(Br)cc2)nc1-c1ccc(OC)cc1`, 19.9%.
With `Cc1cccc(NC(=S)N2CCC(c3nc4ccccc4s3)CC2)c1` the figure was 30.5%; with `O=C(Nc1ccccc1)c1nnsc1S(=O)(=O)c1ccc(Cl)cc1`, 85.3% (active); with `CCOC(=O)c1ccccc1N1C(=O)C2Sc3[nH]c(=O)sc3C(/C=C/c3ccccc3)C2C1=O` (configuration not stated), 15.4%.
Consider `OC(CNCC1CCCO1)Cn1c2ccc(Br)cc2c2cc(Br)ccc21` (configuration not stated), for which the inhibition was 3.65%.
Turning to `CCCCC(O)(CCCC)C(=O)NN(C(=O)CCl)c1ccccc1`, the inhibition is 36.3% (active).
The same measure for `C=CCNC(=S)N1CCN(CCN=Cc2c(C)[nH]n(-c3ccc([N+](=O)[O-])cc3)c2=O)CC1`: 27.4%; for `Cc1cccc(N=Nc2c(O)[nH]c3ccc(F)cc23)c1`: 51.5% (active).
The same measure for `CCNC(=S)N(CCc1c(C)[nH]c2ccc(C)cc12)Cc1ccco1`: 24.5%.
The same measure for `CN(C(=O)COc1nnc(-c2cccs2)c(-c2cccs2)n1)c1ccccc1`: 17%; for `O=S(=O)(Nc1cccc(Oc2ccc(Cl)cc2)n1)c1ccc(F)cc1`: 45% (active); for `CCOC(=O)C1(S(=O)(=O)c2ccccc2)CCN(Cc2ccccc2)CC1`: 14.3%.
With `Nc1ccc(-c2nnc(-c3ccc(-c4ccccc4)cc3)o2)cc1`, the inhibition is 25.1%.
`COc1ccc(C(=O)Nc2ccccc2C(=O)N/N=C/c2ccc(O)c(OC)c2)cc1`: the inhibition is 91.6% (active).
In the case of `CCC(=O)N1CCc2cc(S(=O)(=O)NC(C(=O)N3CCc4ccccc4C3)C(C)C)ccc21` (configuration not stated), the inhibition is 22.2%.
As to `NC(=O)c1sc2nc3c(c(-c4ccccc4)c2c1N)CCC3`, the inhibition is 19.1%.
The same measure for `N/C(=N\OC(=O)CC1CCCCC1)c1ccccc1`: 47.9% (active); for `Cc1nc2sc(C(=O)c3ccccc3)c(N)c2c2c1CCCC2`: 37.9% (active).
As for `CCOc1cc(-c2conc2N)cc(OCC)c1OCC`, the inhibition is 20.5%.
With `O=c1c(Cl)c(NCc2ccc(F)cc2Cl)cnn1C12CC3CC(CC(C3)C1)C2` the figure was 44.2% (active); with `CCn1nccc1C(=O)Nc1ccc(Cl)c(Cl)c1`, 37.8% (active).
The same measure for `ONC(=Nc1ccc(Cl)cc1)c1ccccc1Cl`: 31.5% (active).
For `O=C(COC(=O)CCOc1ccccc1)Nc1cc(S(=O)(=O)N2CCCCC2)ccc1Cl`, the inhibition was 30.2%.
With `COc1cc([N+](=O)[O-])ccc1NC(=O)COC(=O)CCOc1ccc(C)cc1` the figure was 63.3% (active).
With `Cc1cc(Nc2ccccc2)n(C(=O)c2ccc(N)cc2)n1` the figure was 39.9% (active); with `Cc1cccc(/C(N)=N/OC(=O)c2ccccc2Cl)c1`, 50.9% (active); with `O=C1Nc2ccc(Br)cc2/C1=N/N=C/C1=C(N2CCOCC2)C(=C\c2ccccc2)/CC1`, 59.5% (active).
The same measure for `CSC(=S)N/N=C/c1c[nH]c2ccccc12`: 41.7% (active); for `Cc1ccc(C)c(N2CCN(C(=O)CCCCn3c(=O)[nH]c4ccccc4c3=O)CC2)c1`: 17.4%.
For the compound `CCc1cc(C(N)=O)c(NC(=O)c2ccc(OC)cc2)s1`, the inhibition is 58.2% (active).
For the compound `COc1ccc2c(c1)cc1n2CCN=C1NN`, the inhibition was 27.9%.
The same measure for `NS(=O)(=O)c1ccc(NC(=S)Nc2ccc(Br)c(Cl)c2)cc1`: 41.2% (active); for `O=[N+]([O-])c1ccc(N/N=C/c2ccccc2)cc1`: 27%; for `Nc1cc(OC(=O)c2ccccc2Br)nn1S(=O)(=O)c1ccccc1`: 33.8% (active).
With `COc1ccccc1C1SCCN1C(=O)c1ccc([N+](=O)[O-])cc1` (configuration not stated) the figure was 15.9%; with `O=C(C(=O)N1CCc2ccccc2C1)c1c[nH]c2ccccc12`, 12.1%.
The same measure for `Cc1nnnn1/C(=C\c1ccccc1)C(=O)OCC(=O)N1CC2(C)CC1CC(C)(C)C2` (configuration not stated): 48.4% (active); for `S=C(NCCCc1ccccc1)Nc1ccc(Br)cc1`: 36.3% (active).
As to `O=C(Nc1ccccc1Cl)/C(Cl)=C(\Cl)S(=O)c1ccccc1` (configuration not stated), the inhibition was 55% (active).
Turning to `COc1ccc(/C=C/C2=CC(C)(C)NC(=S)N2)c(OC)c1`, the inhibition was 20.4%.
The same measure for `CCOC(=O)Cc1csc(NC(=O)CSc2ccc(Br)cc2)n1`: 31.3% (active); for `C=CCNc1nc(Nc2ccc(Cl)cc2)nc(OC)n1`: 2.4%; for `CSc1ccc(S(=O)(=O)NC2CCCCC2)cc1`: 22.4%.
With `COc1ccc(CS(=O)/C(Cl)=C(/Cl)C(=O)Nc2ccc(OC)nc2)cc1` (configuration not stated), the inhibition is 34.8% (active).
The same measure for `Cc1cc(N=Nc2ccc3ccccc3c2)ccc1O`: 36.4% (active); for `COc1ccc(S(=O)(=O)Nc2ccc(O)c(Sc3nc4ccccc4s3)c2)cc1`: 37% (active); for `Cc1ccccc1CC1(CO)CCCN(C(=O)c2cc(-c3ccccc3)no2)C1` (configuration not stated): 21.1%.
With `Cn1c(C(=O)OC(C(=O)NC2CCCCC2)c2ccccn2)cc2sccc21` (configuration not stated) the figure was 17.9%; with `O=C(N/N=C\c1cccc(Br)c1)c1ccccc1-n1cccc1`, 51.5% (active).
With `c1c2c(cc3sc(N4CCCCC4)nc13)OCCO2` the figure was 27.8%.
`COc1ccc(NC(=O)c2cc3nc(-c4ccccc4)cc(C)n3n2)cc1OC`: the inhibition is 33.3% (active).
The same measure for `O=C1Oc2ccccc2C(=O)/C1=C/c1ccccc1O`: 55.9% (active).
